# DNMT1 inh: human DNMT1 methyltransferase inhibitors, primary screen, biochemical, molecular beacon, fluorescence, HinP1I cleavage, uHTS. DNA (cytosine-5)-methyltransferase 1 (Homo sapiens), P26358. inhibition (reported as % activation of signal), % at 10 µM. actives 0.83% (n = 360,000); in the data active means inhibition above about 50%
# LEDGF integ inh: blockers of LEDGF/p75-dependent integrase strand transfer – biochemical, TR-FRET, high throughput, primary screen; inhibition, % at 3.7 µM; actives 0.64% (n = 370,000); TR-FRET IN-LEDGF/p75 DNA integration, Eu/Cy5;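 active means inhibition above the screen-wide mean plus 3 SD, cut at about 13% in these data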;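 further: signal is the Cy5 over europium emission ratio at 671 and 618 nm; 0% = plate median of compound wells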
# UHRF1 MBD2 ctr: UHRF1 methylated DNA binding inhibitors, primary screen, counter-screen for MBD2 inhibitor project, biochemical, TR-FRET, human UHRF1, single concentration. E3 ubiquitin-protein ligase UHRF1 (Homo sapiens), Q96T88. UHRF1 binding to methylated oligo. inhibition, % at 4.4 µM. actives 0.75% (n = 370,000); in the data active means inhibition above about 21%;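 further: UHRF1 SRA domain binding a hemimethylated CpG hairpin DNA probe; 0% = median of test compound wells and 100% = reference inhibitor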
# MBD2 DNA inh: inhibitors of MBD2 binding to methylated DNA, primary screen, biochemical, TR-FRET, DNA-binding domain, human. Methyl-CpG-binding domain protein 2 (Homo sapiens), Q9UBB5. MBD2 binding to methylated oligonucleotide. inhibition, % at 4.4 µM. actives 0.31% (n = 370,000); in the data active means inhibition above about 13%
# Target sequence (Q9UBB5 whole entry, looked up, the tested form may be a part): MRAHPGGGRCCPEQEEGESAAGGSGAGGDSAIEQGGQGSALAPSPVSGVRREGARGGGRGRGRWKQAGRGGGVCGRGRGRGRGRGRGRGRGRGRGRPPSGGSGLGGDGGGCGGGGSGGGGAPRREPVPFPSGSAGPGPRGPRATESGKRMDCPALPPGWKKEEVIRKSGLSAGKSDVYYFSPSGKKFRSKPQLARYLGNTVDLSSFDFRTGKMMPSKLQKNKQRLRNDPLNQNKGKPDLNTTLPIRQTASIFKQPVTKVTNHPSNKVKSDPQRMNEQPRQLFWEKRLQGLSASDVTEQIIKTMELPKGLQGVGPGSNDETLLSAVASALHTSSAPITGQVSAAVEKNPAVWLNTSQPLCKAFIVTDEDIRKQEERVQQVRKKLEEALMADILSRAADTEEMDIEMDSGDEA
# rCAG RNA binder: binders of r(CAG) RNA repeats, primary screen, biochemical, fluorescence; r(CAG) RNA repeat, TO-PRO-1 dye displacement fluorescence; inhibition, % at 3 µM; actives 1.3% (n = 370,000);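 active means inhibition above the plate cutoff, the mean of all test compounds on that plate plus 3 SD, cut at about 35% in these data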;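 further: 0% = DMSO alone and 100% = 100 µM mitoxantrone as full dye displacement; higher means more dye released from RNA so lower well fluorescence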
# PG9 Ab binder: binders of HIV-1 gp120 antibody PG9, primary screen, biochemical, TR-FRET. actives 0.43% (n = 360,000). inhibition, % at 6.7 µM. TR-FRET gp120-PG9 antibody binding. HIV-1 gp120 / PG9 antibody interaction; in the data active means inhibition above about 8.5%
# DNMT1 confirm: DNMT1 methyltransferase inhibitor retest, confirmation, biochemical, molecular beacon, fluorescence, single concentration | inhibition, % at 10 µM | DNMT1 molecular beacon HinP1I cleavage | AID 602385, 2012 | actives 8% (n = 2,300) | shares compounds with DNMT1 inh;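 active means average inhibition of at least 30% in the single-concentration confirmation test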
# DNMT1 interf: shows spectral interference in the DNMT1 beacon assay; activation (fluorescence interference), % at 10 µM; shares compounds with DNMT1 inh; DNMT1 molecular beacon spectral interference counterscreen, fluorescence 485/520; actives 1% (n = 2,300);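 active means activation of at least 30% at 10 µM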;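 further: DNMT1 catalytic domain with a HinP1I cleavage step and a FAM/dabcyl DNA beacon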
# Starred values were filed as active, the others as inactive; i = inactive; / = not tested or not shown. Shown are actives, neighbours in structure and some others; about 3.5% of the full set was active somewhere.
SMILES,DNMT1 inh,LEDGF integ inh,UHRF1 MBD2 ctr,MBD2 DNA inh,rCAG RNA binder,PG9 Ab binder,DNMT1 confirm,DNMT1 interf
CCOC(=O)C1CCN(C(=O)c2ccc3nc(-c4ccc(OC)cc4)c(-c4ccc(OC)cc4)nc3c2)CC1,-7.9,1.6,2.6,-3.4,4.0,1.1,/,/
O=C(CSc1nnc(-c2ccco2)n1Cc1ccccc1)c1ccccc1,-1.0,0.6,-1.9,4.0,-2.5,-1.9,/,/
CC1([N+](=O)[O-])COC(c2cccc3ccccc23)OC1 (stereo not given),-1.5,-5.3,0.0,1.8,1.3,-0.4,/,/
Clc1c(-c2ccccc2)nc2ccccn12,3.8,-7.6,1.4,6.1,0.1,-1.4,/,/
O=S(=O)(c1ccc(Cl)nc1)N1CCc2ccccc21,3.9,1.2,41.8*,2.0,-2.3,1.6,/,/
COc1ccc2oc(=O)c(C(=O)NCc3cccnc3)cc2c1,51.2*,-0.6,-4.3,-6.1,-0.4,1.6,1.9,1.4
Cc1ccc(C2C(C#N)=C(N)N(N(C)C)C3=C2C(=O)CCC3)cc1 (stereo not given),78.9*,3.3,-3.4,-7.7,1.9,-1.1,1.7,2.0
C=CCc1cccc2cc(C(=O)Nc3ccc(CC(=O)O)cc3)c(=O)oc12,80.5*,0.9,0.0,8.1,30.4,1.1,4.9,5.8
CC(=O)c1c(C)oc(C)c1CSCc1ccc(C(=O)O)o1,78.0*,9.3,9.6,5.8,12.6,-0.3,5.8,2.5
Cc1ccc(OCC(=O)Nc2ccc(N3CCCC3)cc2)cc1C,67.4*,-5.0,5.4,4.3,9.4,-1.0,-0.3,-5.7
COC(=O)COc1ccc(S(=O)(=O)Nc2ccccc2SC)cc1,79.5*,-0.2,-1.3,1.4,-0.2,-1.0,3.9,7.5
CC(C)N1Cc2nnn(Cc3ccccc3)c2-c2ccccc2S1(=O)=O,/,0.8,0.5,-0.8,-1.1,/,/,/
O=C(O)C1CC2C3CC(C(=O)O)C(C3)C2C1 (stereo not given),74.9*,4.9,1.2,-1.2,-0.9,-1.5,2.6,1.5
C[C@@H]1CCCCO[C@@H](CN(C)S(C)(=O)=O)[C@@H](C)CN([C@H](C)CO)C(=O)c2cc(N(C)C)ccc2O1,1.0,-1.0,3.2,1.6,9.4,-0.3,/,/
COc1cc(C(=O)Nc2nccs2)ccc1OCc1c(C)noc1C,26.4,-1.7,0.9,1.4,-3.0,2.2,/,/
Cc1cc(C)cc(-n2nnnc2SCC(=O)N2CCOCC2)c1,78.9*,-1.3,0.4,1.8,-4.5,1.6,-0.4,3.6
CC(=O)Nc1ccc(N2C(=O)c3cccc4c(O)ccc(c34)C2=O)cc1,50.9*,-6.5,-18.5,-11.6,i,-6.7,106.2*,98.9*
O=C(O)c1cc(-c2ccco2)nn1-c1ccc(Cl)cc1,96.4*,2.7,11.7,6.8,18.4,-0.1,12.2,2.8
CC(/C=N/NC(=O)c1ccc(Br)cc1)=C\c1ccccc1,50.1*,0.7,2.9,-0.7,3.4,-2.4,1.2,1.6
CCCCC[C@@H]1C=C(C(=O)O)[C@H](c2ccc(CC)cc2)N1S(=O)(=O)c1ccc(C)cc1,9.1,-2.7,2.2,-0.6,8.1,-1.0,/,/
Clc1nc2ccccc2cc1/C=N/Nc1nc2ccccc2[nH]1,55.4*,4.5,1.7,-4.0,11.3,1.5,2.3,-7.3
O=C(CCN1C(=O)/C(=C/c2cccc(Br)c2)SC1=S)NNC(=O)c1cccnc1,71.4*,/,/,/,/,/,2.8,-0.6

# High-throughput results: PubChem BioAssay, several laboratories
